PubChem BioAssay AID624116 (National Center for Advancing Translational Sciences (NCATS), 2012)
Results filed as inconclusive are left out. A number with no mark means an inactive call. The source made the active and inactive calls. Calls come from the whole dose curve; as a rule, active = well fitted activation curve with a large enough effect; inconclusive = small, poorly fitted or top-dose-only effect; inactive = no such curve, though single readings can be large or run the other way.

Experiment: qHTS Assay for Rab9 Promoter Activators: Hit Validation Using Renilla Luciferase Read-Out for Rab9; for activation, negative = inhibition: % of control where 0% means no effect
Details: Huh7 Rab9 promoter Renilla luciferase reporter, 24 h; series mostly up to 76.9 µM; activation, negative = inhibition: at the top concentration
Summary of the method: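 Huh7 cells stably carrying promoter-luciferase reporter, exposed to compound for 24 h at 37 deg C. Luminescence read 10 min after adding luciferase detection reagent at room temperature.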
Potency is the fitted concentration of half-maximal effect.

Question: With CCc1cc(C(=O)Nc2ccccc2)cs1 as the compound, how does the “activation, negative = inhibition” value read?
Answer: -35.2%

Question: With COc1ccccc1N(C(=O)c1snc(C(N)=O)c1N)C(C(=O)NC1CCCCC1)c1cccc(OC)c1OC (stereo not drawn) as the compound, how does the Potency read?
Answer: 26 µM (active)

Question: For CC1CN(C(=O)c2ccncc2)CC(C)O1 (stereo not drawn), which “activation, negative = inhibition” value is on record?
Answer: 5.39%

Question: For Fc1ccc(-c2nc3nc4ccccc4nc3n2Cc2ccco2)cc1, which “activation, negative = inhibition” value is on record?
Answer: -26%

Question: With Cc1ccc(C(=O)Nc2ccc(N3CCN(C)CC3)nc2)cc1 as the compound, how does the “activation, negative = inhibition” value read?
Answer: -4.41%

Question: With CC(=O)NC(=S)Nc1ccc2oc(-c3cc(F)c(F)cc3Cl)nc2c1 as the compound, how does the “activation, negative = inhibition” value read?
Answer: -6.34%

Question: For O=C(NNC(=O)C1COc2ccccc2O1)c1ccccc1O (stereo not drawn), which “activation, negative = inhibition” value is on record?
Answer: -25.9%

Question: Which “activation, negative = inhibition” value does the source give for CC(=O)c1cccc(NC(=O)N2CCOCC2)c1 here?
Answer: -2.63%

Question: Which “activation, negative = inhibition” value does the source give for O=C(NCCSCc1c(F)cccc1Cl)c1ccc(CN2CCOCC2)cc1 here?
Answer: -41.4%

Question: Which “activation, negative = inhibition” value does the source give for CC(Sc1ncnc2c1cnn2-c1ccccc1)C(=O)Nc1ccc(N2CCOCC2)cc1 (stereo not drawn) here?
Answer: -13.2%

Question: For CCOCC(=O)Nc1c(C(=O)Nc2ccc3c(c2)OCCO3)oc2ccccc12, which “activation, negative = inhibition” value is on record?
Answer: -30.9%

Question: Which Potency does the source give for O=C(O)C1=CC[C@@H](c2ccc(Cl)cc2)N(S(=O)(=O)c2ccc(Cl)cc2)[C@H]1c1ccccc1 here?
Answer: 14.6 µM (active)

Question: With O=C(N/N=C/c1ccc(-c2ccc(Br)cc2)o1)c1ccc2c(c1)OCO2 as the compound, how does the “activation, negative = inhibition” value read?
Answer: -4.86%

Question: For O=C(CSc1nnc(-c2csc3c2CCCC3)o1)Nc1ccccc1, which “activation, negative = inhibition” value is on record?
Answer: -63.3%

Question: With O=C(CCCn1c(=O)oc2ccccc21)N1CCN(c2ccccn2)CC1 as the compound, how does the “activation, negative = inhibition” value read?
Answer: -4.46%

Question: For Cc1ccc(NC(=O)c2ncc(Cl)c(Cl)c2Cl)cc1C, which “activation, negative = inhibition” value is on record?
Answer: -39.1%

Question: With Cc1nc(-c2ccccn2)sc1C(=O)Nc1ccc(F)cc1F as the compound, how does the “activation, negative = inhibition” value read?
Answer: -4.26%

Question: Which “activation, negative = inhibition” value does the source give for COc1ccc(NC(=O)Nc2ccc(Cc3ccncc3)cc2)cc1OC here?
Answer: -56.6%

Question: Which “activation, negative = inhibition” value does the source give for CC(=O)Nc1nnc(SCC(=O)NCCOc2ccccc2)s1 here?
Answer: -5.36%

Question: For CC(C)C(NC(=O)c1ccc([N+](=O)[O-])cc1Cl)C(=O)N1CCCC1 (stereo not drawn), which “activation, negative = inhibition” value is on record?
Answer: 6.26%

Question: With COC(=O)c1ccccc1NC(=O)c1ccc(-c2ccc(Br)cc2)o1 as the compound, how does the “activation, negative = inhibition” value read?
Answer: -10.6%

Question: For C=CCOC(=O)N1CCN(c2cccc(C(F)(F)F)c2)CC1, which “activation, negative = inhibition” value is on record?
Answer: -9.5%

Question: Which “activation, negative = inhibition” value does the source give for CCCCCCC(=O)Nc1ccc(C(=O)N/N=C/c2cccnc2)cc1 here?
Answer: 4.77%

Question: With S=C1NCN(CCc2ccccc2)CN1Cc1ccccc1 as the compound, how does the “activation, negative = inhibition” value read?
Answer: -1.12%

Question: Which “activation, negative = inhibition” value does the source give for Nc1ccccc1C(=O)N/N=C1/C2CN3CCN(C2)CC1(Cc1ccccc1)C3 here?
Answer: 3.83%

Question: With O=C(NCCc1c[nH]c2ccccc12)C(=O)NCC(c1ccco1)N1CCN(c2ccccc2F)CC1 (stereo not drawn) as the compound, how does the “activation, negative = inhibition” value read?
Answer: -2.24%

Question: With COc1ccc2oc(=O)c(C(=O)NC(C)c3ccccc3)cc2c1 (stereo not drawn) as the compound, how does the “activation, negative = inhibition” value read?
Answer: 6.37%

Question: With COc1ccccc1C(=O)Nc1nnc(SCC(=O)NC2CCCC2)s1 as the compound, how does the “activation, negative = inhibition” value read?
Answer: 8.95%

Question: Which “activation, negative = inhibition” value does the source give for Cc1noc(/C=C/N(C)C)c1S(=O)(=O)N1CCCC(C(=O)N2CCCCC2)C1 (stereo not drawn) here?
Answer: -4.53%

Question: Which “activation, negative = inhibition” value does the source give for CC1CCCN(S(=O)(=O)c2ccc(C(=O)Nc3nnc(-c4ccncc4)o3)cc2)C1 (stereo not drawn) here?
Answer: -50.3%

Question: For CC(C)(C)NC(=S)NNC(=O)c1ccc2ncccc2c1, which “activation, negative = inhibition” value is on record?
Answer: -21.4%

Question: Which “activation, negative = inhibition” value does the source give for Cc1ccc2c(c1)sc1nc(=O)n(-c3ccccc3)c(=O)n12 here?
Answer: -16.2%

Question: Which “activation, negative = inhibition” value does the source give for Cc1ccc(NC(=O)COC(=O)C2C3CC4OC(=O)C2C4C3)cc1Cl (stereo not drawn) here?
Answer: -1.3%

Question: For COCC1CCN(C(=O)c2ccc3oc(Cc4ccccc4)nc3c2)C1 (stereo not drawn), which “activation, negative = inhibition” value is on record?
Answer: -13.7%

Question: With CC(C)CC(=O)N1CCN(c2ccc(NC(=O)c3ccco3)cc2)CC1 as the compound, how does the “activation, negative = inhibition” value read?
Answer: 13.3%

Question: For FC(F)(F)c1ccc(Nc2nnnc3ccccc23)cc1, which “activation, negative = inhibition” value is on record?
Answer: -66.4%

Question: With COC(=O)c1ccccc1NC(=O)c1cc(-c2cccs2)on1 as the compound, how does the “activation, negative = inhibition” value read?
Answer: 15.6%

Question: With O=C(NC(=S)Nc1ccc(CN2CCCCC2)cc1)c1cc2ccccc2o1 as the compound, how does the “activation, negative = inhibition” value read?
Answer: -6.19%
